PubChem BioAssay
A number with no mark means an inactive call. The rule behind the calls is not given here.

Target: Pantothenate synthetase (Mycobacterium tuberculosis (strain ATCC 25618 / H37Rv)) (UniProt P9WIL5)
Assay: Recombinant Mtb pantothenate synthetase (PanC) inhibitors, coupled enzyme, confirmatory (AID 375);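 note: 0% = full reaction with vehicle and 100% = no enzyme background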
Conditions: coupled enzyme assay; at 10 µM, active compounds read high

Pantothenate synthetase (Mycobacterium tuberculosis (strain ATCC 25618 / H37Rv)), sequence (P9WIL5 whole entry, looked up): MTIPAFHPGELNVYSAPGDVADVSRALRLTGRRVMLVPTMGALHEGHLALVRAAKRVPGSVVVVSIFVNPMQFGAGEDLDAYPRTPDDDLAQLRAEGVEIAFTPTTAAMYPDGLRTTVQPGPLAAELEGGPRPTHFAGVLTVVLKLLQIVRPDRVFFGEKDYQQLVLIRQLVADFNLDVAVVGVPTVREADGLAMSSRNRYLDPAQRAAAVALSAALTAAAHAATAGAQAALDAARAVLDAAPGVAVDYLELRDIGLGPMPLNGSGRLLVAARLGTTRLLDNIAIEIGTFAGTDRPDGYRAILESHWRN

Row | Structure (SMILES) | inhibition
1 | O=C(CSc1nc2ccccc2n1CC(=O)N1CCCC1)Nc1nccs1 | 0%
2 | CCOC(=O)Cc1nnc2c(Nc3ccc(C)cc3)nc3nonc3n12 | 1%
3 | COc1ccc2nc(NC(=O)C3CCCN(S(=O)(=O)c4cccc5nsnc45)C3)sc2c1 (stereo unspecified) | 5%
4 | COc1ccc(-c2nnc3sc(-c4c(OC)cccc4OC)nn23)cc1 | 6%
5 | CCc1ccccc1NC(=O)C(C#N)Cc1cccnc1 (stereo unspecified) | 0%
6 | CCOc1cc(C(=O)N2CCN=C2SC)cc(OCC)c1OCC | 7%
7 | CCn1c(=O)c2cc(S(=O)(=O)NCc3ccccc3)ccc2n(CC)c1=O | 0%
8 | Cc1ccc(Cl)cc1N1CCN(C(=O)CN2C(=O)c3cccc4cccc2c34)CC1 | 6%
9 | O=C(CSc1n[nH]c(-c2cccs2)n1)N1CCN(S(=O)(=O)c2ccccc2)CC1 | 0%
10 | Cc1cc(C(=O)COc2cccc3cccnc23)c(C)n1C | 0%
11 | Nc1nc(SCc2ccc(Cl)cc2Cl)n[nH]1 | 5%
12 | COc1cccc(NC(=O)C2C3C=CC4(O3)C2C(=O)N(C(C)C)C4C(=O)NC2CCCCC2C)c1 (stereo unspecified) | 2%
13 | CC1CCCCC1NC(=O)Cn1nnc(-c2ccc(Cl)cc2)n1 (stereo unspecified) | 1%
14 | Cc1cnc(C(=O)OCC(=O)Nc2ccc(Oc3ccccc3)cc2)cn1 | 0%
15 | Cc1ccc(-n2c3c(cc(C(=O)O)c2=O)C(=O)CC(C)(C)C3)cc1 | 3%
16 | Cc1cc(S(=O)(=O)N2CCN(c3ncccn3)CC2)ccc1-n1cnnn1 | 1%
